Source: PubChem
Only a selection was taken, and hits are over-represented in it overall.
RE007 growth inh = qHTS Assay for Inhibitors of the HIV-1 protein Vpr; AID 651644, 2012; S. pombe RE007 Vpr strain, BacTiter-Glo ATP luminescence, 24 h; Potency, µM (titrated, usually from 92.2 µM), most hits filed as inhibitors; 0.21% of 360,000 active; active = well fitted falling curve with a large enough effect; inconclusive = small, poorly fitted or top-dose-only effect; inactive = no such curve, though single readings can be large or run the other way; note: nearly all actives have a fitted effect of over 50% in size
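Fission yeast strain RE007, carrying one chromosomally integrated HIV-1 vpr copy, was seeded at OD 0.01 in PMG+AL medium with 23 nL pinned compound. After 24 h at 30 °C and 99% humidity, viability was read by BacTiter-Glo luminescence.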
FBPA Giardia inh = qHTS Assay for Inhibitors of Fructose-1,6-bisphosphate Aldolase from Giardia Lamblia. A8B2U2. purified Giardia FBPA. Potency, µM (top dose mostly 59.6 µM), usual class: inhibitors. 0.71% of 290,000 active. AID 2451, 2010; note: nearly all actives have a fitted effect of over 55% in size
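40 nM FBPA preincubated 10 min at RT with compound (up to 57.5 uM final), then substrate plus GAPDH/TPI/NAD/arsenate coupling and diaphorase/resazurin added. Fluorescence read after 20 min at RT, 525/598 nm.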
CHX counter = Cycloheximide Counterscreen for Small Molecule Inhibitors of Shiga Toxin; 12% of 300,000 active; cell reporter, cycloheximide protein synthesis inhibition counterscreen; max response, %; in the data active = max response mostly above about 13%, no sharp cut-off; inactive = mostly below about 14%; note: read at 38.3 µM for the half of the compounds with a filed dose
Tb PYK inh = qHTS of Trypanosoma Brucei Inhibitors | TbPYK enzyme, Kinase-Glo Plus ATP luminescence, 45 min | Potency, µM (doses to about 76.8 µM), hits mostly inhibitors | 0.12% of 410,000 active | AID 624173, 2012; note: nearly all actives have a fitted effect of over 50% in size
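Screened from lowest to highest concentration, compounds were pinned into TbPYK/substrate mixtures, and ADP (130 uM final) was added. Plates sat at room temperature for 45 min prior to Kinase-Glo Plus detection by luminescence.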
LmPK inhibitor = qHTS Assay for Inhibitors of Leishmania Mexicana Pyruvate Kinase (LmPK); Q27686; purified LmPK, Kinase-Glo ATP luminescence, 1 h; Potency, µM (highest dose often 57.5 µM), hits mostly inhibitors; 0.37% of 290,000 active
Target sequence (Q27686 whole entry, looked up): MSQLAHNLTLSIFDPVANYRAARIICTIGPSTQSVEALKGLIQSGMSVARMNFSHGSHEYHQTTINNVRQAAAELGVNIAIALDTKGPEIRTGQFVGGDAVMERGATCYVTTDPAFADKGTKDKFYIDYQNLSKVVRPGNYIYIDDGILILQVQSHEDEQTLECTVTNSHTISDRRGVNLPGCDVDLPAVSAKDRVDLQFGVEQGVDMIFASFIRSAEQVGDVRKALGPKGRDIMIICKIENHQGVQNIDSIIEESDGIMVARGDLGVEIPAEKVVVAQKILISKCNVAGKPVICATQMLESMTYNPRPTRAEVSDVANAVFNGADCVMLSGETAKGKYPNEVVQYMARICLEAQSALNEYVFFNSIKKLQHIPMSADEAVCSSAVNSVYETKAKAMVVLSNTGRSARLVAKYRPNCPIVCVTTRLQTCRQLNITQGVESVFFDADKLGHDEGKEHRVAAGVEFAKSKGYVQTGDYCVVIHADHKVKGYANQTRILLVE
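qHTS format; LmPK 0.1 nM; substrates PEP 0.5 mM and ADP 0.1 mM. One-hour room-temperature incubation, then coupled luciferase luminescence; 0.5 nM enzyme wells mark activation.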
Shiga inhibitor = A qHTS for Small Molecule Inhibitors of Shiga Toxin; Vero cells, Shiga toxin protein synthesis inhibition reporter; inhibition, % at 38.7 µM; 9.2% of 290,000 active; in the data active = inhibition mostly above about 28%, no sharp cut-off; inactive = mostly below about 43%
Hits are given with their value; i = inactive; ? = inconclusive; nt = no result given; [ ] = remark or other dose. Unless noted, calls come from the whole dose curve; as a rule, active = well fitted curve in the direction sought with a large enough effect; inconclusive = small, poorly fitted or top-dose-only effect, or another doubt; inactive = no such curve, though single readings can be large; an effect the other way counts as inactive or inconclusive.

SMILES	RE007 growth inh	FBPA Giardia inh	CHX counter	Tb PYK inh	LmPK inhibitor	Shiga inhibitor
C=C(C)CN(CC)C(=O)CSc1ccc(S(=O)(=O)N2CCN(C)CC2)cn1	i	nt	nt	i	nt	nt
CCC/C=C1/CCCOC(C(=O)NCC2CC2)(C(F)(F)F)C1 (stereo unspecified)	nt	i	i	nt	nt	i
O=C(Nc1cccc(S(=O)(=O)NC2=NCCC2)c1)c1c(F)cccc1Cl	i	nt	nt	i	nt	nt
COCC(=O)NC1CCN(CC(=O)Nc2ccc(OC)cc2[N+](=O)[O-])CC1	i	i	i	i	i	i
O=C(CO/N=C1\CCCc2nonc21)Nc1ccc(Br)cc1	i	i	i	i	i	i
CCOc1ccc(C(=O)N2CCCC(c3nc(-c4ccc(C)o4)no3)C2)cc1 (stereo unspecified)	i	nt	i	i	i	i
O=C(NCc1ccccn1)/C(=C/c1ccco1)NC(=O)c1ccccc1	i	i	i	i	i	i
COc1cc(NC(=O)CC(C)n2ccnc2)cc(OC)c1 (stereo unspecified)	i	i	i	i	i	i
O=C(NCC(=O)N1CCN(S(=O)(=O)c2c(F)cccc2F)CC1)c1ccccc1F	i	nt	nt	i	nt	nt
Cc1sc(NC(=O)CSC2=NCCS2)nc1-c1ccccc1	i	i	i	i	i	i
CC(=O)c1sc(N/N=C\c2ccc(N(C)C)cc2)nc1C	i	i	31	i	i	nt
CC(C)(C)OC(=O)N/N=C\c1ccc[nH]1	i	?	41	i	i	58
CCC(C)NC(=O)C1CCC(CNS(=O)(=O)c2ccc(Cl)cc2)CC1 (stereo unspecified)	nt	nt	nt	i[15.4 µM]	nt	nt
CC(=O)c1c(C)[nH]c(C(=O)OCCOc2ccccc2)c1C	i	i	i	i	i	47
Cn1c2ccccc2c2cnn(CC(=O)Nc3ccccc3F)c(=O)c21	nt	nt	nt	i	nt	nt
COCCn1c(C)cc(O)c(C(c2ccccc2Cl)N2CCCCC2)c1=O (stereo unspecified)	nt	nt	nt	i	nt	nt
CC(/C=C/c1ccco1)=N\NC(=O)c1cc(C)[nH]n1	i	?	i	i	i	i
Cc1c(C(=O)N2CCN(CC(=O)Nc3ccccc3Cl)CC2)oc2ccc(Br)cc12	i	nt	nt	i	nt	nt
CCc1c(C)nc2cc(-c3cccc(Br)c3)[nH]n2c1=O	i	?	38	i	i	80
O=C1NC(c2ccc(Br)cc2)=N/C1=C/c1ccco1	i	?	41	i	i	63
CCn1c(C)nc2cc(NC(=O)Nc3cccc(C(C)=O)c3)ccc21	i	i	20.7	i	i	i
Cn1cccc1C(=O)C(=O)Nc1ccccc1C(F)(F)F	i	i	40	i	i	65
CC(=O)Nc1ccc(S(=O)(=O)NCCC(=O)NNC(=O)c2ccccc2O)cc1	i	nt	nt	i	nt	nt
Cc1cc(C(=O)COc2ccc(F)cc2Br)c(C)n1C1CC1	i	nt	nt	i	nt	nt
C/C(CC(=O)Nc1ccccn1)=N\NC(=O)c1ccccc1	nt	i	30	nt	i	i
SMILES	RE007 growth inh	FBPA Giardia inh	CHX counter	Tb PYK inh	LmPK inhibitor	Shiga inhibitor
COc1cccc(NC(=O)CCN2C(=O)c3ccccc3S2(=O)=O)c1	i	i	14	i	i	i
CCOc1ccccc1NC(=O)Cn1c(=O)ccc2cc(S(=O)(=O)N3CCCC3)ccc21	nt	nt	nt	i	nt	nt
COc1ccc(-c2nc(C#N)c(NC(C)C)o2)cc1	i	i	40.7	i	i	73.6
CSc1nc(N)nc(SCC(=O)Nc2cccc(F)c2)c1C#N	nt	i	i	i	i	77
COc1ccc(Cc2nc3ccc(C(=O)NCCCSC)cc3o2)cc1OC	i	i	45	i	i	39
COC(=O)c1cc2oc3ccccc3c2n1CC(=O)Nc1ccc(F)c(Cl)c1	nt	nt	nt	i	nt	nt
O=C(N/N=C/c1ccc[nH]1)c1sc2ccccc2c1Cl	i	i	47	i	i	146
COc1ccc(-c2nc3ccccc3s2)cc1NC(=O)c1ccccc1OC	nt	nt	nt	i	nt	nt
CCOc1ccccc1-c1nc(Cn2c(=O)cc(C)c3c(C)nn(-c4ccccc4)c32)c(C)o1	nt	nt	nt	i	nt	nt
COc1ccc(-n2nc3c(c2NC(=O)c2ccc4c(c2)OCO4)CS(=O)(=O)C3)cc1	i	i	i	i	i	i
Clc1ccccc1CO/N=C1\CCCc2nonc21	i	i	15	i	i	i
Cc1cc(C)c(Cn2c(CCNC(=O)c3ccco3)nc3ccccc32)c(C)c1	nt	nt	nt	i	nt	nt
Cc1cc(C(=O)N/N=C/c2cccc([N+](=O)[O-])c2O)n[nH]1	i	?	18	i	i	i
Oc1ccccc1Nc1ncnc2c1oc1ccccc12	i	i	38.5	i	i	i
CCCc1cc(C(=O)Nc2nnc(C)s2)cs1	i	i	33	i	i	128
COc1ccc(C)cc1Nc1n[n+](-c2ccccc2)c(-c2ccc(N(C)C)cc2)s1	i	i	i	i	i	i
CC1CCC(=O)N(CCSc2ccccc2)CC1 (stereo unspecified)	i	i	25	i	i	37
C/C(CC(=O)N1CCN(C=O)CC1)=N\NC(=O)c1ccc(Cl)cc1	?	i	10.8	i	i	i
CC(C)OCCCn1c(-c2ccc(Br)cc2)c[nH]c1=S	i	i	i	?	13µM	i
Cc1ccc(OCc2cc(C(=O)NCC3COCCO3)no2)cc1C (stereo unspecified)	i	nt	41	i	i	42
N#Cc1c(-c2ccco2)cc(-c2cccnc2)nc1N	i	?	i	i	i	i
COc1ccc(CCNC(=O)Cn2nc(C)n3c(cc4occc43)c2=O)cc1OC	nt	nt	nt	i	nt	nt
O=C(CC(=O)c1ccccc1)Nc1cccnc1	i	i	24	i	i	i
Oc1[nH]c2ccc(Br)cc2c1N=NC(=S)NCC1CCCO1 (stereo unspecified)	i	i	i	i	i	i
O=C(Nn1c(SCc2ccc(F)cc2)nc2ccsc2c1=O)c1ccccc1	i	i	28	i	i	i
SMILES	RE007 growth inh	FBPA Giardia inh	CHX counter	Tb PYK inh	LmPK inhibitor	Shiga inhibitor
COc1ccc(-n2nc(C(=O)NCC(=O)NC3CCCCC3)c3ccccc3c2=O)cc1	i	i	i	i	i	i
CCC(CC)C(=O)Nc1cccc(C(=O)NCCc2ccccc2)c1	i	i	19.3	i	i	105.4
CC(=O)Nc1nc(C)c(-c2csc(Nc3cccc([N+](=O)[O-])c3)n2)s1	i	i	i	i	i	i
N#Cc1nc(Cc2ccccc2)oc1N1CCCC1	i	i	26.4	i	i	35.0
CCn1ccc2cc(S(=O)(=O)N3CCC(C(=O)NCCc4ccccc4Cl)CC3)ccc21	nt	nt	nt	i	nt	nt
CN(CCc1ccccn1)C(=O)CCc1nnc(CCCc2ccccc2)o1	i	i	45	i	i	73
O=C(Nc1ccc(F)c(Cl)c1)N1CCCCCC1	i	i	25.6	i	i	52.2
Cc1ccc2c(c1)N(C(=O)Nc1cccc(C)c1C)CCO2	nt	nt	nt	i	nt	nt
